Assay results published in PubChem BioAssay AID652235 (Sanford-Burnham Center for Chemical Genomics, 2013).
The list shows a part of the results. The source made the active and inactive calls.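 How the source made its calls: active means inhibition of at least 50% in the primary cell screen; inactive means the rest.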

Target: Matrix metalloproteinase-14 (Homo sapiens) (UniProt P50281)
Test: retesting blockers of MT1-MMP activation – single concentration, fluorescence, HT1080 RFP-PRO-GFP cells, confirmation (AID 652235)
Conditions: GFP and RFP fluorescence ratio, overnight, at 20 µM, stronger effect = higher value

Compound | inhibition
CN=C1C=C/C(=N/N=c2\ccn(O)cc2C)C=C1C | 43.7% (inactive)
O=C(c1cccc(Cl)c1)N1CCN(Cc2ccccc2)CC1 | -1.11% (inactive)
COc1ccc(C)cc1Nc1nc(-c2c(C)[nH]c3ccccc23)cs1 | 4.82% (inactive)
O=C(NNc1c2ccccc2nc2ccccc12)c1cc2ccccc2cc1O | 52.9% (active)
Nc1ccc(Nc2ccccc2)cc1 | 12.6% (inactive)
Cc1cc2ccccc2n1CCNC(=O)COc1ccc2ccccc2c1 | 6.16% (inactive)
O=c1ccc2c(-c3ccccc3S(=O)(=O)O)c3ccc(O)c(O)c3oc-2c1O | 48.5% (inactive)
O=C1CCCC(O)=C1N=Nc1ccc(S(=O)(=O)N2CCOCC2)cc1 | 4.19% (inactive)
O=P(O)(CP(=O)(c1ccccc1)c1ccccc1)c1ccccc1 | -1.14% (inactive)
